ATXN2 expr inh: inhibitors of ATXN2 expression; HEK-293 ATXN2-luciferase reporter, luminescence, 24 h; Potency, µM (doses to about 57 µM), usual class: inhibitors; AID 1745845; 0.72% of 360,000 active; note: nearly all actives have a fitted effect of over 55% in size
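qHTS (up to 57 uM final) was run with 24 h compound exposure of reporter cells at 37 °C. Each well was multiplexed: SteadyGlo luminescence measured ATXN2-luciferase expression after a fluorogenic Gly-Phe-AFC viability readout (25 uM final).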
S2 tox: reduces viability in counter-screen for ATXN expression inhibitors. S2 cells (HEK-293 line with an ATXN2-luciferase reporter) viability, CellTiter-Fluor protease fluorescence, 24 h. Potency, µM (doses to about 56.7 µM), actives largely listed as cytotoxic. 0.49% of 400,000 active; note: nearly all actives have a fitted effect of over 40% in size
TGFb inhibitor: TGF-b pathway inhibition; HepG2 CAGA-GFP TGF-b/SMAD3 reporter, GFP fluorescence, 18 h; TGF-beta stimulated, 500 pg/mL final; Potency, µM (titrated, usually from 46.1 µM), hits mostly inhibitors; 1.2% of 410,000 active; AID 588855; note: nearly all actives have a fitted effect of over 65% in size
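Cell-based qHTS in HEPG2 carrying a CAGA-GFP Smad reporter; compounds added before 500 pg/mL final TGF-beta, 18 h incubation at 37 degrees C, GFP fluorescence quantified per cell by imaging cytometry.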
HepG2 viability: HepG2 cytotoxicity, counter-screen for TGF-b inhibitors. 0.76% of 410,000 active. Potency, µM (series often up to 46.1 µM), actives largely listed as cytotoxic. HepG2 CAGA-GFP viability, ATP luminescence, 18 h
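CellTiter-Glo luminescence gave cytotoxicity after 18 hours at 37 degrees C. The cells were HepG2 CAGA-GFP in 1% FBS DMEM, stimulated with 500 pg/mL TGF-beta after compound addition. %Activity was normalised to no-cell wells (complete cell-killing) and DMSO (no toxicity), and curves were fitted and classified.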
HT1080 IDH1KD tx: HT-1080 IDH1 knockdown cell toxicity (counter line). HT-1080 IDH1 knockdown viability, ATP luminescence, 48 h. Potency, µM (top dose mostly 46.1 µM), hits mostly cytotoxic. 2% of 360,000 active
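CellTiter-Glo luminescence after 48 h compound exposure at 37 degrees C of IDH1-knockdown HT-1080 cells in 5% FBS RPMI. %Activity scaled between DMSO wells and cell-free media wells, with curves fitted and assigned curve classes.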
HT1080NT lethal: kills 2HG-producing HT-1080-NT fibrosarcoma cells; Potency, µM (doses to about 46.1 µM), most hits filed as cytotoxic; HT-1080-NT fibrosarcoma viability, CellTiter-Glo ATP luminescence, 48 h; 1.6% of 360,000 active;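 note: NT is the 2HG producing partner of a matched IDH1 knockdown line; nearly all actives have a fitted effect of over 55% in size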
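Viability of the 2HG-overproducing fibrosarcoma line after 48 hours of compound exposure at 37 degrees C was determined by luminescence with CellTiter-Glo, and concentration-effect curves were then fitted and categorized.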
A number is an active result; – = inactive; ? = inconclusive; · = no result shown. Shown are actives, neighbours in structure and some others; about 3.8% of the full set was active somewhere. Calls come from the whole dose curve; as a rule, active = well fitted curve in the direction sought with a large enough effect; inconclusive = small, poorly fitted or top-dose-only effect, or another doubt; inactive = no such curve, though single readings can be large; an effect the other way counts as inactive or inconclusive.

SMILES	ATXN2 expr inh	S2 tox	TGFb inhibitor	HepG2 viability	HT1080 IDH1KD tx	HT1080NT lethal
CC(C)Oc1ccc(CNS(=O)(=O)c2cnc(N)nc2)cc1	·	·	–	–	·	·
CCc1nc2ccc(C(=O)Nc3cc(-c4ccccc4)ccc3OC)cn2c1N(CCN(C)C)CC1CC1	?	28.2µM	?	–	18.4µM	?
CN(CC(=O)NC(=O)NCc1ccco1)Cc1nc2ccccc2c(=O)[nH]1	–	–	?	–	11µM	?
Cc1sc2ncnc(NCC3COc4ccccc4O3)c2c1C (stereo not drawn)	?	–	?	–	?	–
Cc1ccc(CCNC(=O)C2COc3ccccc3C2)cc1 (stereo not drawn)	–	–	?	–	·	·
COc1ccc(CN2CC[C@H]3C=CC[C@@H](C(=O)NC4CCCCC4)[C@H]3C2=O)cc1OC	·	·	–	–	·	·
COc1ccc(CCNC(=O)c2cc(Nc3ccccc3)nc3ccccc23)cc1OC	·	·	–	–	·	·
CCC(/C=C1\Sc2ccc(OC)cc2N1CC)=C\c1sc2ccc(OC)cc2[n+]1CCCS(=O)(=O)[O-]	?	22µM	–	–	–	–
COC(=O)COc1cccc2c(=O)n(CC(=O)N3CCCCC3)ccc12	·	·	–	–	–	–
COc1cc2c(cc1OC)CN(C(=O)c1cccs1)CC2	–	–	–	–	–	–
Cc1ccccc1CN1CCC(n2nccc2NC(=O)CCCc2ccccc2)CC1	·	–	–	18µM	–	–
CCn1c(CNC(C)=O)nnc1SCC(=O)c1ccc(Br)cc1	–	–	–	22µM	?	13µM
Cc1ccc(NC(=O)CSc2nc(-c3cccs3)nc3cc(=O)[nH]n23)cc1	–	–	–	–	·	·
O=C(O)c1ccc(Nc2cc(Cl)c3nonc3c2[N+](=O)[O-])cc1	–	?	–	–	–	–
O=C(NC(c1ccccc1)c1ccsc1)C1CCN(Cc2ccccc2)CC1 (stereo not drawn)	–	–	–	–	–	–
C=C(c1ccc2ccccc2n1)c1cccs1	·	·	–	–	·	·
O=C(NCC1CCC2(CCN(Cc3cc4ccccc4o3)CC2)O1)c1ccccc1 (stereo not drawn)	·	–	·	·	·	·
COc1ccc(CCNC(=O)CCCn2nc(C)c3sc4ccccc4c3c2=O)cc1OC	·	·	?	–	·	·
CCOc1ccccc1NC(=O)CN(C)S(=O)(=O)c1ccc(C(=O)N2CCOCC2)s1	–	–	–	–	·	·
COc1ccc(-n2nc3c(N4CCC(C(=O)NCCc5ccccc5C)CC4)nnc(C)c3c2C)cc1	?	?	–	–	–	–
O=C(Cn1nc(C(F)(F)F)c2c1CCCC2)Nc1ccc(F)c(Cl)c1	?	?	11µM	–	·	·
C/C(=N\Nc1ccccc1)c1c(O)cc(C)oc1=O	–	–	–	–	11.6µM	?
Cc1ccc(NC(=O)C2=CCN(S(=O)(=O)c3ccc(F)cc3)CC2)cc1	–	–	–	–	–	–
CCN(C(=O)CCc1nc(-c2ccc(C)cc2)no1)c1cccc(Cl)c1	–	–	13µM	–	·	·
COc1cccc(/C=N/Nc2nc3ccccc3[nH]2)c1O	·	?	3.2µM	–	12µM	?
SMILES	ATXN2 expr inh	S2 tox	TGFb inhibitor	HepG2 viability	HT1080 IDH1KD tx	HT1080NT lethal
COc1cccc(/C=N/Nc2ncnc3scc(-c4ccccc4)c23)c1O	1.1µM	–	?	–	?	?
Cc1ccc(NC(=O)c2ccc(F)c(S(=O)(=O)NCCc3ccccc3)c2)cc1F	·	·	11µM	10µM	·	·
CN(C)c1ccc(/C=C2\C=Cc3ccccc32)cc1F	·	·	–	–	·	·
Cc1cc(C(=O)Cn2ncc(Cl)c(Cl)c2=O)c(C)n1CC(F)(F)F	?	?	?	–	5.8µM	8.2µM
Cc1ccc(NC(=O)NNC(=O)Cn2nc(-c3ccccc3)c(-c3ccccc3)c(C#N)c2=O)cc1	–	–	?	–	5.2µM	4.6µM
CC(C)c1cccc(-c2csc(C(C)(O)c3cccc(F)c3)n2)c1 (stereo not drawn)	–	?	?	16µM	?	–
O=C(Cc1ccccc1)NCCc1csc2nc(-c3ccc(Cl)cc3)nn12	–	?	–	–	·	·
COc1nc(N/N=C/c2ccc(-c3ccccc3[N+](=O)[O-])o2)nc(N2CCOCC2)n1	–	–	–	–	–	–
CC1=NOC(=O)/C1=C\c1ccc(-c2cccc(Cl)c2)o1	?	?	?	–	18µM	?
Cc1ccc2ccc3ccc(C)nc3c2n1	?	?	?	–	?	0.0058µM
C#CCOCCOCCOCCNc1nc(N2CCN(C(=O)CCCCCCCCCCNC(=O)[C@H](CCCCN)n3cc(C[C@@H](C)CC)nn3)CC2)nc(N2CCN(C(=O)CCCCCCCCCCNC(=O)[C@H](CCCCN)n3cc(C[C@@H](C)CC)nn3)CC2)n1	22µM	13µM	?	10µM	?	?
